Data: ChEMBL document CHEMBL3988442, “University of Dundee, Small-Polar-MMV Screening Library” (2021)
The campaign covered roughly 48,000 compounds. About 13,000 (27%) showed an effect of 50% or more. The list shows a part of the results.

The compounds below were run on Wolbachia pipientis (assay: Anti-Wolbachia Cell-Based Screen). Conditions: 5 µM.
Type: functional
Set-up: scale not given: in the data most compounds retested in dose-response had high values
With `OCC(O)CN1CCc2onc(-c3ccc(C(F)(F)F)cc3)c2C1` (stereo not drawn) the “Percent Effect” value was -7.135%. In the case of `Cc1ccsc1-c1nnc(C2CCN(Cc3ccc(F)cc3)CC2)o1`, the “Percent Effect” value is reported as -8.577%. With `CC(Nc1cccc(Oc2ccc(C#N)cn2)c1)C(=O)NC1CC1` (stereo not drawn) the “Percent Effect” value was 4.844%. For `CCc1ccc2c(C3CN(C(C)=O)C3)ncn2c1`, the “Percent Effect” value was -3.623%. For `COCC1CN(Cc2ccc(C)o2)Cc2nnn(CC3CC3)c21.O=C(O)C(F)(F)F` (stereo not drawn), the “Percent Effect” value was -2.139%. For `CNS(=O)(=O)CCCN1CCCCCC1c1ccc(C)o1` (stereo not drawn), the “Percent Effect” value was -40.39%. With `O=C(NCCCN1CCCC1=O)Nc1ccc(Br)cc1Cl` the “Percent Effect” value was 29.75%. `O=C(NCC1CCOC1)c1csc(-c2ccc(Cl)cc2)n1` (stereo not drawn) was tested, and the “Percent Effect” value was 107.7%. With `CCc1sc(-c2nnc(CNC(C)Cn3cc(C)cn3)o2)cc1C` (stereo not drawn) the “Percent Effect” value was -3.595%. In the case of `COCc1nc2cc(NCc3csc(C)n3)ccc2o1`, the “Percent Effect” value is reported as -10.85%. `COc1ccc(NC(=O)CCC2CCCN(Cc3ncon3)C2)cc1Cl` (stereo not drawn) was tested, and the “Percent Effect” value was 9.109%. With `O=C(CCc1cc(Cl)no1)N1CCCCC1CCN1CCOCC1` (stereo not drawn) the “Percent Effect” value was -7.331%. `CC1CN(C(=O)Nc2ccc(Cl)c(C(=O)NC3CC3)c2)CC(C)(C)O1` (stereo not drawn) was tested, and the “Percent Effect” value was -20.36%. In the case of `O=C(Nc1cnccn1)[C@H]1CC[C@@H]2[C@@H](CCN2Cc2ccccn2)O1.O=C(O)C(F)(F)F`, the “Percent Effect” value is reported as 79.42%. In the case of `CC(=O)NC[C@@]1(COc2cnccn2)C[C@@H](O)[C@@H](O)C1.Cl`, the “Percent Effect” value is reported as -2.09%. In the case of `Cc1cc(C)n(C2CCCN(C(=O)CCCNc3ncccn3)C2)n1` (stereo not drawn), the “Percent Effect” value is reported as 16.33%. `Oc1c(F)cc(CNc2cccc(-c3nnc[nH]3)c2)cc1F` was tested, and the “Percent Effect” value was 3.752%. `O=C(CCc1ccc(Cl)s1)N1CCCC(n2cncn2)C1` (stereo not drawn) was tested, and the “Percent Effect” value was 2.271%. `CN(C)CCCN1CC2(CCN(C3CCCOC3)CC2)OC1=O` (stereo not drawn) was tested, and the “Percent Effect” value was -5.756%. In the case of `CCN(CC1CCCO1)C(=O)Nc1ccc(OC)c(C)c1` (stereo not drawn), the “Percent Effect” value is reported as 118.7%. `Cc1noc(C)c1CN(Cc1cccs1)C1CCS(=O)(=O)C1` (stereo not drawn) was tested, and the “Percent Effect” value was 104.9%. With `CSCc1noc(-c2nc3c([nH]2)CCCNC3=O)n1` the “Percent Effect” value was 14.73%. In the case of `Cc1n[nH]c(=O)c2c(NC(=O)CN3CCOCC3)oc(C)c12`, the “Percent Effect” value is reported as 3.045%. For `O=C(C1CCC1)N1CCC2(COCc3cnc(N4CCOCC4)nc32)C1` (stereo not drawn), the “Percent Effect” value was -15.94%. In the case of `Cc1ccc(C)c(NC(=O)N2CCC3(CC2)NC(=O)CC3C(=O)O)c1` (stereo not drawn), the “Percent Effect” value is reported as -4.672%. `Cc1nn(C)c(C)c1CN(C)C(C(=O)O)c1ccc(F)cc1F` (stereo not drawn) was tested, and the “Percent Effect” value was 99.54%. For `COCCN(C)Cc1cc(Cl)ccc1OCC(O)CN1CCCCCC1` (stereo not drawn), the “Percent Effect” value was 95.86%. With `COc1nn(C)c2c1CCCN(C(=O)c1ccccc1)C2` the “Percent Effect” value was -3.094%. For `COc1ccccc1[S+]([O-])CC(=O)NCc1cc(F)cc(F)c1` (stereo not drawn), the “Percent Effect” value was -8.178%. `CC(C)(C)OC(=O)N1CCC[C@H](NCC2=CCCOC2)C1` was tested, and the “Percent Effect” value was -0.302%. `CN(Cc1nc(CC2CC2)no1)CC1Cc2ccccc2O1` (stereo not drawn) was tested, and the “Percent Effect” value was 1.11%. In the case of `CCN(Cc1noc(CC(C)C)n1)Cc1ccccc1Cl`, the “Percent Effect” value is reported as 16.12%. `CCCOCC(=O)NS(=O)(=O)c1ccc2c(c1)OCCCO2` was tested, and the “Percent Effect” value was -2.018%. `COCCN(C)CCN1CC2(CCN(C3CCCOC3)CC2)OC1=O` (stereo not drawn) was tested, and the “Percent Effect” value was -0.4921%. With `CC(CCc1ccccc1F)C(=O)NS(C)(=O)=O` (stereo not drawn) the “Percent Effect” value was -12.84%. `CCC(C)N(Cc1ccncc1)C(=O)CCC(=O)OC` (stereo not drawn) was tested, and the “Percent Effect” value was -41.55%. For `Cc1nn(C(C)C)c(C)c1S(=O)(=O)Nc1cccc(F)c1`, the “Percent Effect” value was 2.276%. For `CC(=O)N1CCS(=O)(=O)[C@@H]2CCN(S(=O)(=O)CC(C)C)CC[C@@H]21`, the “Percent Effect” value was 8.105%. In the case of `CCOCCCNC(=O)c1cc(Br)c2c(c1)OCCO2`, the “Percent Effect” value is reported as -17.45%. For `COC(=O)C1CCCCN1Cc1cccc(C(=O)NCc2ccco2)c1` (stereo not drawn), the “Percent Effect” value was 0.7191%. `CCCNC(=O)c1cnc(N(C)C)nc1COC` was tested, and the “Percent Effect” value was 7.705%. For `COCc1noc(C2(c3ccc(Cl)cc3)CCOCC2)n1`, the “Percent Effect” value was 0.3658%. `O=C1N[C@H]2OCCC[C@H]2[C@H](c2ccccc2)N1` was tested, and the “Percent Effect” value was 111.8%. With `CSCC[C@H](N)C(=O)NCc1cc2n(n1)CCCN(C(=O)N(C)C)C2` the “Percent Effect” value was 122.1%. `CN(C)c1ncc(CNS(=O)(=O)c2cc(F)ccc2Cl)n1C` was tested, and the “Percent Effect” value was -4.152%. `Cn1nc(COCC2CC2)c2c1CCN(Cc1cccs1)C2.O=C(O)C(F)(F)F` was tested, and the “Percent Effect” value was 99.16%. In the case of `c1ccc(-c2cnc(CNCC3CCCN3c3cccnn3)o2)cc1` (stereo not drawn), the “Percent Effect” value is reported as -6.959%. For `COc1c(C)cnc(CN(C)C(=O)c2ccccc2F)c1C`, the “Percent Effect” value was -7.265%. In the case of `NC(=O)c1ccc(NC(=O)CCN2CCCC(N3CCCC3)C2)cc1` (stereo not drawn), the “Percent Effect” value is reported as -7.492%. For `CN(C)C(=O)C1CN(Cc2cccs2)CCN(S(C)(=O)=O)C1` (stereo not drawn), the “Percent Effect” value was 110.5%. For `Cc1ncc(-c2ccnc(N3CCC[C@@H]3CO)n2)c(-c2cccnc2)n1`, the “Percent Effect” value was 102.7%. In the case of `COCCNC(=O)Cn1c(C)cc2nc(SC)n(CC(C)C)c(=O)c21`, the “Percent Effect” value is reported as 0.09267%. In the case of `Cc1nsc(NC(=O)NC2(CN3CCCCC3)CCCCC2)n1`, the “Percent Effect” value is reported as 1.448%. In the case of `CC(C)n1ccnc1CN1CCOC(CC2CCCCC2)C1` (stereo not drawn), the “Percent Effect” value is reported as 1.186%. In the case of `CO[C@H]1CO[C@@]2(CCCN(C(=O)C3=CCCCC3)C2)C1`, the “Percent Effect” value is reported as -11.4%. For `Cc1noc(-c2ccc(N(C)Cc3ccncn3)nc2)n1`, the “Percent Effect” value was -29.65%. For `CCNc1ncc(C(=O)NCCc2ccc(C)c(C)c2)cn1`, the “Percent Effect” value was -6.077%. In the case of `O=C(O)C(F)(F)F.O=C(O)C(F)(F)F.O=C(O)C(F)(F)F.c1ccc(Cn2cc3c(n2)C(CNCC2CCOCC2)OCC3)nc1` (stereo not drawn), the “Percent Effect” value is reported as 3.019%. `Cc1ncnc2c1CCN(Cc1nccs1)CC2.O=C(O)C(F)(F)F` was tested, and the “Percent Effect” value was -9.134%. With `CCNC(=O)[C@@H]1C[C@H](N)CN1C(=O)CCc1ccccc1Cl` the “Percent Effect” value was -6.305%. `CCc1cc(NCCCC2CCOC2)n2nccc2n1` (stereo not drawn) was tested, and the “Percent Effect” value was -1.009%. `O=C(C[C@@H]1COC[C@H]2CN(Cc3ccncc3)C[C@@H]12)N1CCOCC1.O=C(O)C(F)(F)F.O=C(O)C(F)(F)F` was tested, and the “Percent Effect” value was 3.799%. `N#CCCCn1cnc2c(F)cc(Br)cc2c1=O` was tested, and the “Percent Effect” value was 100.3%. With `CC(C)c1nc2c(n1C)CCN(CCc1ccccn1)C2` the “Percent Effect” value was 5.197%. For `O=C1CCc2cc(C(=O)NCc3ccc(-n4cncn4)nc3)ccc2N1`, the “Percent Effect” value was -4.762%. With `COc1cccc(CNC(=O)CCOc2ccccc2C)c1` the “Percent Effect” value was 9.384%. With `Cc1ccc2nc(CNCCCOc3ccccc3)cc(O)c2c1` [UCSF924] the “Percent Effect” value was -20.67%. In the case of `O=C(O)c1ccccc1-n1cc(CN2CCC(c3cc[nH]n3)C2)cn1` (stereo not drawn), the “Percent Effect” value is reported as 122.2%. For `Cc1ccccc1N1CCN(C2CCCN(C(=O)CCC(C)C)C2)CC1` (stereo not drawn), the “Percent Effect” value was -1.858%. With `COc1cccc(CN2CCCC2c2c(C)nn(C)c2C)c1` (stereo not drawn) the “Percent Effect” value was 0.6284%. In the case of `CCc1cnc(CN(C)C(C)C(=O)N2CCc3ccccc3C2)s1` (stereo not drawn), the “Percent Effect” value is reported as -7.357%. `CNC(=O)CCOC(=O)c1cccc(-n2ccc(C(F)(F)F)n2)c1` was tested, and the “Percent Effect” value was -14.03%. For `Cc1ccc(CC(=O)N2CCCC(c3cc(C)[nH]n3)C2)cn1` (stereo not drawn), the “Percent Effect” value was -0.4689%. `CC(Sc1nc(N)cc(N)n1)c1nc(C(C)(C)C)no1` (stereo not drawn) was tested, and the “Percent Effect” value was 6.059%. For `CCOC[C@@H]1CC[C@H]2[C@H](CCN2S(=O)(=O)Cc2ccccc2)O1`, the “Percent Effect” value was -7.135%. In the case of `Cc1ccc(C)c(C(NC(=O)C(C)(C)C)c2cccnc2)c1` (stereo not drawn), the “Percent Effect” value is reported as 4.189%. In the case of `Cc1cc(C)c(S(N)(=O)=O)cc1C(=O)NCC1Cc2ccccc2O1` (stereo not drawn), the “Percent Effect” value is reported as -3.139%. In the case of `CS(=O)(=O)c1ccccc1C(=O)NCCCN1CCc2ccccc2C1`, the “Percent Effect” value is reported as 5.39%. With `CC(C)NC(=O)C1CCc2nnc(CNC(=O)c3ccc(Cl)cc3Cl)n21` (stereo not drawn) the “Percent Effect” value was 98.13%. With `Cc1cccc(CN2CCc3[nH]nc(C(=O)N4CCNC(=O)C4)c3C2)n1.O=C(O)C(F)(F)F` the “Percent Effect” value was -67.35%. In the case of `O=C(Nc1nc[nH]n1)c1cc(-c2ccc(F)cc2)n[nH]1`, the “Percent Effect” value is reported as 175.6%. With `COc1cccc(NC(=O)NCC(C)(O)CCSC)c1OC` (stereo not drawn) the “Percent Effect” value was -0.9088%. For `Oc1cccc(-c2cc(C3CCN(Cc4cncnc4)C3)ccn2)c1` (stereo not drawn), the “Percent Effect” value was -2.47%. For `O=C(O)C(F)(F)F.O=C1COC2(CCN(Cc3nccs3)CC2)CN1c1ccccc1`, the “Percent Effect” value was 109.8%. For `CN1CCCC(C(=O)N2CCC(Oc3ccc(C#N)cn3)CC2)C1` (stereo not drawn), the “Percent Effect” value was 3.335%. For `Cc1cc(C)n(CCN2CCOC(CNc3cccnn3)C2)n1` (stereo not drawn), the “Percent Effect” value was 103.1%. `CN(Cc1ccccc1)c1ncccc1CNC1CCC1` was tested, and the “Percent Effect” value was -23.22%. With `CC(NCCc1nccn1Cc1ccccc1)c1ccsc1` (stereo not drawn) the “Percent Effect” value was 1.494%. With `CCc1ccc(CN2C[C@H](OCC(=O)N(C)C)[C@H]3COC[C@H]32)o1.O=C(O)C(F)(F)F` the “Percent Effect” value was 117.7%. For `COCCN1CCc2c(c(COc3cccnc3)nn2C)C1.O=C(O)C(F)(F)F.O=C(O)C(F)(F)F`, the “Percent Effect” value was 96.91%. For `O=C(c1ccc2c(c1)CCO2)N1CCN(c2ccc(Cl)cn2)CC1`, the “Percent Effect” value was 6.232%. In the case of `N#Cc1ccccc1CN1CCC(CN2CCOCC2)C1` (stereo not drawn), the “Percent Effect” value is reported as 95.83%. In the case of `CC(Cc1cncs1)Nc1ncnc2cccc(F)c12` (stereo not drawn), the “Percent Effect” value is reported as -13.2%. In the case of `O=C(C1CCCC1)N1CCCC([C@@H]2C[C@H](C(F)F)n3ncnc3N2)C1` (stereo partly drawn), the “Percent Effect” value is reported as 108.9%. For `Cc1nn(C)c(C)c1CCC(=O)N(C)Cc1ccc2nsnc2c1`, the “Percent Effect” value was 27.84%. With `Cc1noc(CN2Cc3ccccc3CC2c2nnc(C)o2)n1` (stereo not drawn) the “Percent Effect” value was 1.632%. In the case of `CC[C@@H]1N(Cc2cc(OC)cc(OC)c2)CCC[C@]12CCC(=O)N2C`, the “Percent Effect” value is reported as 92.68%. In the case of `Cn1cccc1C(=O)NS(=O)(=O)c1cnn(-c2ccccc2F)c1`, the “Percent Effect” value is reported as -15.01%. In the case of `CC(NC(=O)CN1C=Nc2ccccc2S1(=O)=O)c1ccccc1` (stereo not drawn), the “Percent Effect” value is reported as 1.961%. With `O=S1(=O)c2cccnc2OC(COc2ccccc2)CN1CC1CC1` (stereo not drawn) the “Percent Effect” value was 113.6%. With `COc1ccc(C(=O)N2CCCC(C)C2)cc1F` (stereo not drawn) the “Percent Effect” value was 8.733%. With `Cc1nc(C2CCCN2C(=O)COCCOc2ccccc2)no1` (stereo not drawn) the “Percent Effect” value was -5.15%. `Cc1noc(C)c1C(=O)N1CCC2(CC1)CC(Oc1ccccc1)CO2` (stereo not drawn) was tested, and the “Percent Effect” value was -6.513%.
